This is an account of results in article PMC7862700, “An all-to-all approach to the identification of sequence-specific readers for epigenetic DNA modifications on cytosine”.

Common to all, as to assay: DAPPL (digital affinity profiling via proximity ligation, sequencing); 10 mM Tris-HCl pH 7.5, 50 mM NaCl, 1 mM DTT, 4% glycerol, room temperature, 30 min; GST-TFs on glutathione beads, 16-mer random dsDNA library, 0.1% formaldehyde crosslink after washing; high values mean tight binding
One assay deals with HSF1 (Homo sapiens, UniProt Q00613 1-529). The conditions noted are these: protein: recombinant; tags: N-terminal GST; chain copies: 3; dsDNA, one strand shown. The method, boiled down: (§1)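 Each value of binding signal is a hexamer's read frequency for a factor divided by the same hexamer's frequency in the tag-only sample. Barcoded, bead-captured GST fusions of human transcription factors made in yeast were pooled with that sample and incubated with 200 nmole of a random double-stranded 16-mer DNA library in Tris/NaCl/DTT/glycerol buffer at room temperature for 30 min. Washing, 0.1% formaldehyde crosslinking, proximity ligation, PCR and Illumina NextSeq500 sequencing followed.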

In the next assay the target is T1, FLI1 (Homo sapiens, UniProt Q01543 1-452).
T1 sequence: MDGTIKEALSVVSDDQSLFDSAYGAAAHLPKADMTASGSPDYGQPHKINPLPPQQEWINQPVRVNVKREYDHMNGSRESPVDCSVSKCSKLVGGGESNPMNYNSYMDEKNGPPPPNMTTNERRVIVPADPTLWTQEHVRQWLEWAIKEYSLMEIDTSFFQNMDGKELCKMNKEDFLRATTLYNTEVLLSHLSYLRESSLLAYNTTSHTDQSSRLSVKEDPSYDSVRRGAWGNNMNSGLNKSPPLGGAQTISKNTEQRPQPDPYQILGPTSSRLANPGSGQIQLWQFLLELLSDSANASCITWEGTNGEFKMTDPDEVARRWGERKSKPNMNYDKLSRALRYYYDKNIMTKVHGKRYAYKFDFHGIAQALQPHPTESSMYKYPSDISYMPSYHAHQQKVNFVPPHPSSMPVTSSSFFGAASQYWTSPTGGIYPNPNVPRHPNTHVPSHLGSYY
To be noted: protein: recombinant; tags: N-terminal GST; dsDNA, one strand shown. An outline of the steps:
as §1

For another assay, the target named is SPI1 (Homo sapiens, UniProt P17947 1-270). To be noted: protein: recombinant; tags: N-terminal GST; dsDNA, one strand shown. The method, boiled down: as §1
A further assay concerns the target T2, ELK4 (Homo sapiens, UniProt P28324-2 1-405).
T2 sequence: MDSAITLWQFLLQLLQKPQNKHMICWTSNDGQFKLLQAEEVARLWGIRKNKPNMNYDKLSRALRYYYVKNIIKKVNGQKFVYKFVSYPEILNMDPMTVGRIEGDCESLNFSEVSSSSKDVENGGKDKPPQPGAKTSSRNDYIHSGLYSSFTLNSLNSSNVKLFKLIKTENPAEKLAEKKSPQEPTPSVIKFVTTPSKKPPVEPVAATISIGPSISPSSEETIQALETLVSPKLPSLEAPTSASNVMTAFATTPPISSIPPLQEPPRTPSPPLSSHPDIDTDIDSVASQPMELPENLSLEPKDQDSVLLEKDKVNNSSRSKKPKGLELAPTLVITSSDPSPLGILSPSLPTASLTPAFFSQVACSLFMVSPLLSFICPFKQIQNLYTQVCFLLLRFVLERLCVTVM
The conditions noted are these: protein: recombinant; tags: N-terminal GST; dsDNA, one strand shown. An outline of the steps:
as §1

In another assay the target is T3, ETV2 (Homo sapiens, UniProt O00321 1-342).
T3 sequence: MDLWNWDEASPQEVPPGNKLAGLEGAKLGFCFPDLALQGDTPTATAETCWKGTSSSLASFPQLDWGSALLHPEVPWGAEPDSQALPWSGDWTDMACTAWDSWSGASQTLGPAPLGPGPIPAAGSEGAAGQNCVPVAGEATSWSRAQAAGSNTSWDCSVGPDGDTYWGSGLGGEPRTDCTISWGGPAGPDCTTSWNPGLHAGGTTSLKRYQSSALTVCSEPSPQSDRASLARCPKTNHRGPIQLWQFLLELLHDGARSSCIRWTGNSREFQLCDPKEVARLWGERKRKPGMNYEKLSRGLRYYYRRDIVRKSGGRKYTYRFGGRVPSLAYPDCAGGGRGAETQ
To be noted: protein: recombinant; tags: N-terminal GST; dsDNA, one strand shown. The method, boiled down: as §1

The target of a further assay is T4, ETV3 (Homo sapiens, UniProt P41162-2 1-143).
T4 sequence: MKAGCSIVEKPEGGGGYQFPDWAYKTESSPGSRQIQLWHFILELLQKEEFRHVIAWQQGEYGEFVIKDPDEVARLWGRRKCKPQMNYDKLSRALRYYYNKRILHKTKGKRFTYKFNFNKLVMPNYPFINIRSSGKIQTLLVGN
The conditions noted are these: protein: recombinant; tags: N-terminal GST; dsDNA, one strand shown. An outline of the steps:
as §1

For a further assay, the target named is ETV6 (Homo sapiens, UniProt P41212 1-452). To be noted: protein: recombinant; tags: N-terminal GST; dsDNA, one strand shown. The method, boiled down: as §1
Another assay concerns the target T5, ELK3 (Homo sapiens, UniProt P41970 1-407).
T5 sequence: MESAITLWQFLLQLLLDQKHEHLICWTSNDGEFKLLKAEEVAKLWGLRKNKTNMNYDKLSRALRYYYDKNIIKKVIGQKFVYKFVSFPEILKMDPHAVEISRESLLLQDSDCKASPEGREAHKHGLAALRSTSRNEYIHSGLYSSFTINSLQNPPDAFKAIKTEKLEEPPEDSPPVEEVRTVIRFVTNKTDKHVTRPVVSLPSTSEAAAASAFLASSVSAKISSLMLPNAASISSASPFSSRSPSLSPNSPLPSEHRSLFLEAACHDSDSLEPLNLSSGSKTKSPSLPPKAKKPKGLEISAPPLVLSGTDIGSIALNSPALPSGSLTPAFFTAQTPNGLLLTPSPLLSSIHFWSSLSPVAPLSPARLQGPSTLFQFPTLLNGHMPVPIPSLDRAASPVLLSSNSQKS
The conditions noted are these: protein: recombinant; tags: N-terminal GST; dsDNA, one strand shown. The method, boiled down:
as §1

A further assay addresses T6, GABPA (Homo sapiens, UniProt Q06546 1-454).
T6 sequence: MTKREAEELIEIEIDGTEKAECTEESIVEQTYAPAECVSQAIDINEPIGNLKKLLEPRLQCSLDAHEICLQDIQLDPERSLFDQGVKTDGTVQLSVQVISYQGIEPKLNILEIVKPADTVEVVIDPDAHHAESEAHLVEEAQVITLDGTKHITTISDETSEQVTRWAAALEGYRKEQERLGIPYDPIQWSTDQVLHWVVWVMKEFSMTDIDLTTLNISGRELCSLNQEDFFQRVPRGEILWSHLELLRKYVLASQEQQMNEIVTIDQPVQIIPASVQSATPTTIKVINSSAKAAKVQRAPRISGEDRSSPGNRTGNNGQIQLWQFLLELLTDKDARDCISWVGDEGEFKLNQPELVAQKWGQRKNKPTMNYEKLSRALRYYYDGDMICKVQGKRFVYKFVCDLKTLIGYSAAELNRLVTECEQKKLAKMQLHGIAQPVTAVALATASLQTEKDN
The conditions noted are these: protein: recombinant; tags: N-terminal GST; dsDNA, one strand shown. The method, boiled down:
as §1

The next assay concerns the target SPIB (Homo sapiens, UniProt Q01892 1-262). To be noted: protein: recombinant; tags: N-terminal GST; dsDNA, one strand shown. The method, boiled down: as §1
Another assay addresses T7, FEV (Homo sapiens, UniProt Q99581 1-238).
T7 sequence: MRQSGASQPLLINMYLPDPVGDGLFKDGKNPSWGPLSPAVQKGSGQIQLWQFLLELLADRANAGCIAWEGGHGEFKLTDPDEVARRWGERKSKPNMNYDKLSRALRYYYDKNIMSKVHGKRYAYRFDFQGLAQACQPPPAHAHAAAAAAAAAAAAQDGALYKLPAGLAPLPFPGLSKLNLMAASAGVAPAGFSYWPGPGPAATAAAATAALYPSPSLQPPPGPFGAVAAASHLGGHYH
To be noted: protein: recombinant; tags: N-terminal GST; dsDNA, one strand shown. An outline of the steps: as §1

HSF1, sequence (Q00613 whole entry, the tested form may be a part): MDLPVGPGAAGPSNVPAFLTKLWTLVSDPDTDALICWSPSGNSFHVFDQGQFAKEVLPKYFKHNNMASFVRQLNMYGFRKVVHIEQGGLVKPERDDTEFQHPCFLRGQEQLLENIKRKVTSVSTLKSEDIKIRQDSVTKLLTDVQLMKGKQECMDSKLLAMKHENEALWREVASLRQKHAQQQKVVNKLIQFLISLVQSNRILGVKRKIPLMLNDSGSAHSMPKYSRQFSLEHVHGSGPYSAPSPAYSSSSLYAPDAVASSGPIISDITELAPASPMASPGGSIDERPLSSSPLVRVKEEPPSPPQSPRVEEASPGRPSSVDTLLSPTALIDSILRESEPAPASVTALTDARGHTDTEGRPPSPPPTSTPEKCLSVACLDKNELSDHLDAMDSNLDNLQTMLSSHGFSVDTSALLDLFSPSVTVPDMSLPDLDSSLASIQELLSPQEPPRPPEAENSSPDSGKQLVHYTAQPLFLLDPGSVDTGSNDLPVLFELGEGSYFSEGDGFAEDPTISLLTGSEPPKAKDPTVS
SPIB, sequence (Q01892 whole entry): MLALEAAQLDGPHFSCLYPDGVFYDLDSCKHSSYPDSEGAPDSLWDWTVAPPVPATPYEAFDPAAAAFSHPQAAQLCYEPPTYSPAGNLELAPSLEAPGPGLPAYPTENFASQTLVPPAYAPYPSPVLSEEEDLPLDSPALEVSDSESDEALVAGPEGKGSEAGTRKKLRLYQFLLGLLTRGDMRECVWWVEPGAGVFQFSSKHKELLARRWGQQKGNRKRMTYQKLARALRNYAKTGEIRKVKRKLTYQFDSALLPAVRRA
ETV6, sequence (P41212 whole entry): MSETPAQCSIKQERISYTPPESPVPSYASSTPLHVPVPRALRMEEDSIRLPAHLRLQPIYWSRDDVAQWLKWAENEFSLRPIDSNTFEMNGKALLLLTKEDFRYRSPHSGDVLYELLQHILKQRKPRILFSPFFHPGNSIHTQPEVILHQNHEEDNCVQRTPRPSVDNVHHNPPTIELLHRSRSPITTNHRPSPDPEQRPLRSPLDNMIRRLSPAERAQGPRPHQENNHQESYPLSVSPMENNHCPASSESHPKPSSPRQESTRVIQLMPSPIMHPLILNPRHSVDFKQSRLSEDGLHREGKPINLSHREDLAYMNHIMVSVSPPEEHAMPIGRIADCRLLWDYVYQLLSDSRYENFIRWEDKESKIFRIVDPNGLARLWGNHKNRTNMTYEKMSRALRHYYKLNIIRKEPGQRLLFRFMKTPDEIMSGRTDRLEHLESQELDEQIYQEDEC

On to CATAGA, for which, in the assay with HSF1, the binding signal was 1.15 fold enrichment (6-mer frequency, TF over GST control).
For the sequence GTGCGC, the binding signal in the assay with FLI1 is 1.02 fold enrichment (6-mer frequency, TF over GST control); with SPI1, 1.02 fold enrichment (6-mer frequency, TF over GST control); with ELK4, 1.15 fold enrichment (6-mer frequency, TF over GST control); with ETV2, 1.02 fold enrichment (6-mer frequency, TF over GST control); in the assay with ETV3, 1.04 fold enrichment (6-mer frequency, TF over GST control); in the assay with ETV6, 1.03 fold enrichment (6-mer frequency, TF over GST control).
On to CAGAAG, for which the binding signal in the assay with HSF1 is 1.32 fold enrichment (6-mer frequency, TF over GST control).
Consider AGGAAT, for which the binding signal with HSF1 was 1.01 fold enrichment (6-mer frequency, TF over GST control).
For GCCTGT, the binding signal in the assay with FLI1 was 1.02 fold enrichment (6-mer frequency, TF over GST control); in the assay with ELK3, 1.03 fold enrichment (6-mer frequency, TF over GST control); in the assay with ELK4, 1.05 fold enrichment (6-mer frequency, TF over GST control); in the assay with ETV3, 1.04 fold enrichment (6-mer frequency, TF over GST control).
As to GACTCA, the binding signal in the assay with FLI1 was 1.06 fold enrichment (6-mer frequency, TF over GST control); with GABPA it was 1.02 fold enrichment (6-mer frequency, TF over GST control); with SPIB, 1.09 fold enrichment (6-mer frequency, TF over GST control); with ELK3, 1.04 fold enrichment (6-mer frequency, TF over GST control); with FEV it was 1 fold enrichment (6-mer frequency, TF over GST control).
